From publication PMC5540273 (PLoS ONE, 2017)

Each compound was assayed on PKMYT1. Details: concentration: 1 μM, replicates: in singlicate; n = 1.
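Further: KINOMEscan kinase panel screen.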

| SMILES | %Inh [%] |
| --- | --- |
| O=c1cc(N2CCOCC2)nc2n(Cc3cccc(Cl)c3)ccn12 [GSK2296823] | 11 |
| Cn1cc(-c2ccc3c(c2)CCN3C(=O)Cc2cccc(C(F)(F)F)c2)c2c(N)ncnc21 [GSK2606414] | 5 |
| CSc1ccc(NC2=C(c3ccccc3Cl)C(=O)NC2=O)cc1 [SB-342411] | 25 |
| FC(F)(F)c1cc(Nc2nccc(-c3c(-c4ccc(Cl)cc4)nn4ncccc34)n2)ccc1Cl [GW829351] | 0 |
| Nc1nc(-c2ccc3c(N)n[nH]c3c2)cc(N2CCCCC2)n1 [GSK2228768] | 13 |
| Nc1nc(-c2cccnc2)c(-c2ccnc3ccccc23)s1 [GW684083] | 0 |
| O=C(Nc1ccccc1)Nc1ccc(Oc2ccc3nccn3n2)cc1 | 8 |
| O=C(Nc1ccccc1F)NC1CCN(c2ccnc(Nc3ccc(F)cc3)n2)C1 (centres unmarked) [GSK1379722] | 4 |
| CNc1nccc(-c2c(-c3ccc(F)cc3)ncn2CCCN2CCOCC2)n1 [SB-222516] | 0 |
| CCn1c(-c2ccncc2)nc2cnccc21 [SB-735216] | 6 |
| Fc1cccc(COc2ccc(Nc3ncnc4sc(-c5ccc[nH]5)cc34)cc2Cl)c1 [GW707818] | 0 |
| N#Cc1ccc(Oc2ccc(Nc3ncnc4cc[nH]c34)cc2Cl)cc1 | 19 |
| Cc1cc(N2CCC(NS(=O)(=O)c3ccc(F)cc3)CC2)nc(Nc2cccc(C#N)c2)n1.O=C(O)C(F)(F)F [GSK1653537] | 0 |
| CC(C)(C)OC(=O)NC1CCCN(c2cc(-c3ccc4c(N)n[nH]c4c3)nc(N)n2)C1 (centres unmarked) [GSK2286096] | 0 |
| Fc1ccc(-c2ncn(CCCNCc3ccccc3)c2-c2ccncc2)cc1 | 27 |
| Cc1ccc(C)c(NC(=O)NCCNc2ccnc(Nc3ccc(F)cc3)n2)c1 [GSK1379878] | 0 |
| CSc1nn2c(=O)cc(N3CCOCC3)nc2n1Cc1cccc(Cl)c1Cl [GSK2347225] | 0 |
| c1ccc(-c2ccc3c(-c4ccnc(Nc5ccc6c(c5)OCCO6)n4)cnn3n2)cc1 [GW818941] | 3 |
| CCc1nc(-c2cccc(N(C)S(=O)(=O)c3ccccc3)c2)c(-c2ccnc(Nc3ccc(N4CCN(C(C)=O)CC4)nc3)n2)s1 [GSK1645895] | 1 |
| Cl.Cl.c1ccc(-c2cc3ccncc3cc2OC2CCNCC2)cc1 [GSK1122999] | 14 |
| CS(=O)(=O)CCNCc1nc(-c2ccc3ncnc(Nc4ccc(OCc5cccc(F)c5)c(Cl)c4)c3c2)cs1.Cl [GW583340] | 0 |
| Cc1cccc(-c2nc(Nc3ccc4[nH]nnc4c3)c3ccccc3n2)n1 [GW867587] | 0 |
| Nc1nc(-c2ccccn2)c(-c2ccnc3ccccc23)s1 [GW548057] | 0 |

What follows are compounds tested on PKN1. Details: concentration: 1 μM, replicates: in singlicate; n = 1.

| SMILES | %Inh [%] |
| --- | --- |
| Fc1cccc(COc2ccc(Nc3ncnc4cc[nH]c34)cc2Cl)c1 | 0 |
| O=C(CCO)NCCn1ccc2ncnc(Nc3ccc(Oc4cccc(C(F)(F)F)c4)c(Cl)c3)c21 | 0 |
| COc1cc2c(Nc3cccc(NC(=O)c4ccccc4)c3)ncnc2cc1OCCCN1CCOCC1 [GSK223810] | 8 |
| Cl.Cn1ccc(-c2cccc(Nc3ccnc4cc(-c5nccs5)ccc34)c2)n1 [GW525701] | 0 |
| Nc1n[nH]c2nnc(-c3ccccc3)cc12 [SB-517389] | 7 |
| Fc1cccc(COc2ccc(Nc3ncnc4nn5ccccc5c34)cc2Cl)c1 [GW689066] | 0 |
| CN1c2ccc(-c3ccc(C(=O)NCCO)cc3)cc2-c2[nH]ncc2S1(=O)=O | 0 |
| Clc1cccc(-c2nc(Nc3ccncc3)c3ccccc3n2)c1 [GW873004] | 0 |
| COc1ccc(Nc2nccc(N3CCC(NC(=O)c4cccc(NC(C)=O)c4)C3)n2)cc1 (centres unmarked) [GSK1379732] | 0 |
| COc1ccc(Nc2nccc(N3CCC(NC(=O)Nc4ccc5c(c4)OCO5)C3)n2)cc1 (centres unmarked) [GSK1379745] | 38 |
| COC(=O)c1c(-c2ccccc2)c2cc(Cl)ccc2c(=O)n1Cc1ccc(S(C)(=O)=O)cc1 | 0 |
| Cc1ccc(NC(=O)c2cccc(C#N)c2)cc1-c1ccc(C(=O)Nc2ccncc2)cc1 [GSK1398463] | 28 |
| O=C(c1ccc(-c2cc(-c3c[nH]nc3-c3ccccn3)ccn2)cc1)N1CCCC1 [GW792479] | 0 |
| O=c1cc(N2CCOCC2)nc2n(Cc3cccc(Cl)c3)ccn12 [GSK2296823] | 34 |
| Cn1cc(-c2ccc3c(c2)CCN3C(=O)Cc2cccc(C(F)(F)F)c2)c2c(N)ncnc21 [GSK2606414] | 37 |
| CSc1ccc(NC2=C(c3ccccc3Cl)C(=O)NC2=O)cc1 [SB-342411] | 36 |
| FC(F)(F)c1cc(Nc2nccc(-c3c(-c4ccc(Cl)cc4)nn4ncccc34)n2)ccc1Cl [GW829351] | 0 |
| Nc1nc(-c2ccc3c(N)n[nH]c3c2)cc(N2CCCCC2)n1 [GSK2228768] | 18 |

| SMILES | %Inh [%] |
| --- | --- |
| Nc1nc(-c2cccnc2)c(-c2ccnc3ccccc23)s1 [GW684083] | 0 |
| O=C(Nc1ccccc1)Nc1ccc(Oc2ccc3nccn3n2)cc1 | 6 |
| O=C(Nc1ccccc1F)NC1CCN(c2ccnc(Nc3ccc(F)cc3)n2)C1 (centres unmarked) [GSK1379722] | 0 |
| CNc1nccc(-c2c(-c3ccc(F)cc3)ncn2CCCN2CCOCC2)n1 [SB-222516] | 0 |
| CCn1c(-c2ccncc2)nc2cnccc21 [SB-735216] | 2 |
| Fc1cccc(COc2ccc(Nc3ncnc4sc(-c5ccc[nH]5)cc34)cc2Cl)c1 [GW707818] | 32 |
| N#Cc1ccc(Oc2ccc(Nc3ncnc4cc[nH]c34)cc2Cl)cc1 | 0 |
| Cc1cc(N2CCC(NS(=O)(=O)c3ccc(F)cc3)CC2)nc(Nc2cccc(C#N)c2)n1.O=C(O)C(F)(F)F [GSK1653537] | 23 |
| CC(C)(C)OC(=O)NC1CCCN(c2cc(-c3ccc4c(N)n[nH]c4c3)nc(N)n2)C1 (centres unmarked) [GSK2286096] | 0 |
| Fc1ccc(-c2ncn(CCCNCc3ccccc3)c2-c2ccncc2)cc1 | 23 |
| Cc1ccc(C)c(NC(=O)NCCNc2ccnc(Nc3ccc(F)cc3)n2)c1 [GSK1379878] | 0 |
| CSc1nn2c(=O)cc(N3CCOCC3)nc2n1Cc1cccc(Cl)c1Cl [GSK2347225] | 5 |
| c1ccc(-c2ccc3c(-c4ccnc(Nc5ccc6c(c5)OCCO6)n4)cnn3n2)cc1 [GW818941] | 65 |
| CCc1nc(-c2cccc(N(C)S(=O)(=O)c3ccccc3)c2)c(-c2ccnc(Nc3ccc(N4CCN(C(C)=O)CC4)nc3)n2)s1 [GSK1645895] | 34 |
| Cl.Cl.c1ccc(-c2cc3ccncc3cc2OC2CCNCC2)cc1 [GSK1122999] | 0 |
| CS(=O)(=O)CCNCc1nc(-c2ccc3ncnc(Nc4ccc(OCc5cccc(F)c5)c(Cl)c4)c3c2)cs1.Cl [GW583340] | 0 |
| Cc1cccc(-c2nc(Nc3ccc4[nH]nnc4c3)c3ccccc3n2)n1 [GW867587] | 0 |
| Nc1nc(-c2ccccn2)c(-c2ccnc3ccccc23)s1 [GW548057] | 0 |
